# Data published in the supplement of paper PMC8975748.
# Where a name gives a salt, the structure may show the parent alone.
# System: Saccharomyces cerevisiae BY4741 SeMeCo community
# Test: z-score of subpopulation abundance vs DMSO median, subpopulation auxotrophic for HLUM; higher = larger share of this subpopulation than in DMSO controls
# Conditions: 10 µM; 24 h; SM minimal medium; subpopulation (auxotrophy): HLUM
# Procedure: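 Fluorescent four-plasmid SeMeCo (self-establishing metabolically cooperating S. cerevisiae BY4741 community; plasmids pH-mRuby2, pL-mWasabi, pU-eCFP, pM-TagRFP657) was grown 24 h in minimal SM medium with each Selleck FDA-approved drug at 10 µM in 384-well plates. Cells were fixed and imaged by high-content confocal microscopy. For each auxotrophic subpopulation (and the prototroph), a z-score gives the deviation from the DMSO vehicle-control population median.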
row,SMILES,z-score of subpopulation abundance
1,CCOC(=O)CCC(=O)O[C@H]1[C@H](O[C@@H]2[C@@H](C)[C@H](O[C@H]3C[C@@](C)(OC)[C@@H](O)[C@H](C)O3)[C@@H](C)C(=O)O[C@H](CC)[C@@](C)(O)[C@H](O)[C@@H](C)C(=O)[C@H](C)C[C@@]2(C)O)O[C@H](C)C[C@@H]1N(C)C [Erythromycin Ethylsuccinate],0.83
2,CC[N+](C)(C)c1cccc(O)c1 [Edrophonium chloride],0.62
3,CN(C)CCCN1c2ccccc2Sc2ccccc21 [Promazine hydrochloride],0.6
4,CC[C@@]1(O)C(=O)OCc2c1cc1n(c2=O)Cc2cc3c(CN(C)C)c(O)ccc3nc2-1 [Topotecan HCl],-0.39
5,OCCN1CCN(CC/C=C2/c3ccccc3Sc3ccc(C(F)(F)F)cc32)CC1 [Flupenthixol dihydrochloride],-0.47
6,Cc1ccc(-c2ncc(Cl)cc2-c2ccc(S(C)(=O)=O)cc2)cn1 [Etoricoxib],-0.24
7,Cc1nnc(SCC2=C(C(=O)O)N3C(=O)[C@@H](NC(=O)Cn4cnnn4)[C@H]3SC2)s1 [Cefazolin Sodium],-0.81
8,NC(CO)(CO)CO [Trometamol],-0.35
9,O=C1Nc2ccccc2C1=O [Isatin],-0.52
10,CC(C)COc1ccc(CNC(=O)N(Cc2ccc(F)cc2)C2CCN(C)CC2)cc1 [Pimavanserin],-0.3
11,CC1(C)[C@H](C(=O)O)N2C(=O)C[C@H]2S1(=O)=O [Sulbactam sodium],0.51
12,C[C@]12CC[C@@H]3c4ccc(OS(=O)(=O)O)cc4CC[C@H]3[C@@H]1CCC2=O [Estropipate],-0.39
13,CC1(C)CC[C@]2(C(=O)O)CC[C@]3(C)C(=CC[C@@H]4[C@@]5(C)CC[C@H](O)C(C)(C)[C@@H]5CC[C@]43C)[C@@H]2C1 [Oleanolic Acid],0.12
14,Cc1nccn1CC1CCc2c(c3ccccc3n2C)C1=O (stereo not given) [Ondansetron Hydrochloride Dihydrate],-0.23
15,N#CC(c1ccc(Cl)cc1)c1c(Cl)cc(-n2ncc(=O)[nH]c2=O)cc1Cl (stereo not given) [Diclazuril],0.35
16,C[C@@H](O)[C@H]1C(=O)N2C(C(=O)O)=C(SCCNC=N)C[C@H]12 [Imipenem],-0.14
17,O=C(c1ccc(OCCN2CCCCC2)cc1)c1c(-c2ccc(O)cc2)sc2cc(O)ccc12 [Raloxifene HCl],-0.56
18,C[C@]12CC[C@@H]3c4ccc(OC(=O)c5ccccc5)cc4CC[C@H]3[C@@H]1CC[C@@H]2O [Estradiol Benzoate],-0.15
19,O=C(O)c1cc(O)c2c(c1)[C@H]([C@H]1c3cc(C(=O)O)cc(O)c3C(=O)c3c(O[C@@H]4O[C@H](CO)[C@@H](O)[C@H](O)[C@H]4O)cccc31)c1cccc(O[C@@H]3O[C@H](CO)[C@@H](O)[C@H](O)[C@H]3O)c1C2=O [Sennoside A],-1.25
20,COc1ccc2cc3[n+](cc2c1OC)CCc1cc2c(cc1-3)OCO2 [Berberine Sulfate],-0.34

row,SMILES,z-score of subpopulation abundance
1,O=C1C(=O)c2ccccc2C(O)=C1C1CCC(c2ccc(Cl)cc2)CC1 (stereo not given) [Atovaquone],0.68
2,C[C@H]1COc2c(N3CCN(C)CC3)c(F)cc3c(=O)c(C(=O)O)cn1c23 [Levofloxacin hydrate],0.84
3,CCCCCCCCN=c1ccn(CCCCCCCCCCn2ccc(=NCCCCCCCC)cc2)cc1 [Octenidine Dihydrochloride],58.5
4,Cc1onc(-c2ccccc2)c1C(=O)N[C@@H]1C(=O)N2[C@@H]1SC(C)(C)[C@@H]2C(=O)O [Oxacillin sodium monohydrate],0.03
5,CC[C@H]1OC(=O)C[C@@H](O)[C@H](C)[C@@H](O[C@@H]2O[C@H](C)[C@@H](O)[C@H](N(C)C)[C@H]2O)[C@@H](CCN2C[C@H](C)C[C@H](C)C2)C[C@@H](C)C(=O)/C=C/C(C)=C/[C@@H]1CO[C@@H]1O[C@H](C)[C@@H](O)[C@@H](OC)[C@H]1OC [Tilmicosin phosphate],-0.75
6,Cc1cc(NS(=O)(=O)c2ccc(N)cc2)no1 [Sulfamethoxazole],-0.41
7,CC[C@@H]1/C=C(\C)C[C@H](C)C[C@H](OC)[C@H]2O[C@@](O)(C(=O)C(=O)N3CCCC[C@H]3C(=O)O[C@H](/C(C)=C/[C@@H]3CC[C@@H](O)[C@H](OC)C3)[C@H](C)[C@@H](O)CC1=O)[C@H](C)C[C@@H]2OC [Ascomycin (FK520)],2.95
8,OCCN1CCN(CCCN2c3ccccc3Sc3ccc(Cl)cc32)CC1 [Perphenazine],-0.22
9,CCN(CC)C(=O)C1(c2ccccc2)CC1CN (stereo not given) [Milnacipran HCl],-0.13
10,CN1C2CCCC1CC(NC(=O)c1nn(C)c3ccccc13)C2 (stereo not given) [Granisetron HCl],-0.37
11,COc1ccc(C2CNC(=O)C2)cc1OC1CCCC1 (stereo not given) [Rolipram],-0.71
12,Cc1onc(-c2c(F)cccc2Cl)c1C(=O)N[C@@H]1C(=O)N2[C@@H]1SC(C)(C)[C@@H]2C(=O)O [Flucloxacillin sodium],-0.68
13,Oc1cccc(O)c1 [Resorcinol],-0.65
14,Cc1cccc(Nc2ccccc2C(=O)O)c1C [Mefenamic Acid],-0.2
15,CCn1cc(C(=O)O)c(=O)c2cc(F)c(N3CCNCC3)cc21 [Norfloxacin],-0.9
16,C=CC1=C(C(=O)O)N2C(=O)[C@@H](NC(=O)/C(=N\OCC(=O)O)c3csc(N)n3)[C@H]2SC1 [Cefixime],-0.73
17,CCOC(=O)C1=C(C)NC(C)=C(C(=O)OCC)C1c1ccccc1/C=C/C(=O)OC(C)(C)C [Lacidipine],-0.21
18,OC(c1cc(C(F)(F)F)nc2c(C(F)(F)F)cccc12)C1CCCCN1 (stereo not given) [Mefloquine HCl],0.33
19,CCCc1nn(C)c2c(=O)[nH]c(-c3cc(S(=O)(=O)N4CCN(C)CC4)ccc3OCC)nc12 [Sildenafil],0.26
20,CC[C@H]1OC(=O)[C@H](C)[C@@H](O[C@H]2C[C@@](C)(OC)[C@@H](O)[C@H](C)O2)[C@H](C)[C@@H](O[C@@H]2O[C@H](C)C[C@H](N(C)C)[C@H]2O)[C@](C)(O)C[C@@H](C)/C(=N\OCOCCOC)[C@H](C)[C@@H](O)[C@]1(C)O [Roxithromycin],-0.6
